In ChEMBL document CHEMBL4888484, “Replenishing the malaria drug discovery pipeline: Screening and hit evaluation of the MMV Hit Generation Library 1 (HGL1) against asexual blood stage Plasmodium falciparum ,using a nano luciferase reporter read-out” (2022):
Among all 4,800 compounds or so, about 420 (8.8%) showed an effect of 50% or more. This is one part of a sample in which strong results are shown more often than they occur.

test system: Plasmodium falciparum; test: Confirmatory screen in NF54 nanoGlo assay, in single point, at 2uM, 72h; assay type: functional, Erythrocyte; details: timepoint 72 hour

Row | Structure (SMILES) | % Inhibition [%]
1 | CC(=O)N(C1CCN(Cc2ccccc2)CC1)C1(C(=O)Nc2ccc3[nH]ccc3c2)CCN(C)CC1 | 35
2 | CCCCC1(CCCC)C(=O)NC(=Nc2ccc(C)cc2)NC1=O | -18
3 | c1cc(-n2cnnn2)ccc1N[C@H]1CN2CCC1CC2 | -14
4 | CCN(CC)CCC1C(=O)N(c2ccccc2)C(=O)N(c2ccccc2)C1=O | 4
5 | CC[C@H]1C[N@@]2CC[C@H]1C[C@@H]2COC(=O)Nc1ccccc1 | 3
6 | CCN1CCC[C@H](NC(C2CCC2)C2CCC2)C1 | -3
7 | CN1CCN(CCO[C@@H](c2cccc(Cl)c2)c2ccccc2Cl)CC1 | 0
8 | CN(C)C(=O)CCCn1ccc(NC(=O)C2C(C)(C)C2(C)C)n1 | -18
9 | Cc1cc(=O)c(OCC(=O)N2CCN([C@@H](c3ccccc3)c3ccc(Cl)cc3)CC2)c[nH]1 | 63
10 | CC(C)N1CCN(c2nc3nc[nH]c(=O)c3s2)CC1 | 4
11 | Cc1cccc(CN(C)C)c1OC(=O)N(C)C | -9
12 | CCC(CC)c1cc([C@H]2CN3CC[C@H]2C[C@@H]3CNS(=O)(=O)Cc2ccccc2)nc(-c2ccncc2)n1 | 63
13 | COC(=O)C(O)(c1ccc2c(c1)C(O)(C(F)(F)F)C(=O)N2C(C)C)C(F)(F)F (configuration not stated) | 8
14 | C=CCCC(CN1C[C@H]2CC=CC[C@H]2C1)Oc1ncc(F)cn1 (some centres not stated) | 77
15 | Cc1nc(Cn2nc(C(C)(C)C)oc2=O)oc1C | 0
16 | CCC1(CC)C(=O)N(CN2CCCC2=O)C(=O)N(CN2CCCC2=O)C1=O | -17
17 | Cc1cc(C(F)(F)F)c2c(C(N)=O)cn(C(C)(C)C)c2n1 | 2
18 | CC1CN2CCCC2CN1C(=O)c1cc(C2CC2)on1 (configuration not stated) | -17
19 | Cn1nc(OC(=O)Nc2ccccc2)cc1C(F)(F)F | 6
20 | CNc1snc(C)c1C(=O)N1CCC(C(=O)OC)(c2ccccc2)CC1 | -2
21 | CC(=O)N1N=C(c2cccnc2)O[C@H]1c1ccc(F)cc1 | -10

Row | Structure (SMILES) | % Inhibition [%]
22 | CC[C@H]1C[N@@]2CC[C@H]1C[C@@H]2COC(=O)Nc1ccc(C(C)(C)C)cc1 | 4
23 | CCCS(=O)(=O)NC[C@H]1C[C@@H]2CCN1C[C@@H]2c1cc(C(CC)CC)nc(-c2ccncc2)n1 | 18
24 | CN1CC[C@]2(CCN(c3ccnc4ccsc34)C2)C1 | 99
25 | COc1cc(=O)c(C(=O)N2CCC3(CC2)OCCO3)nn1-c1ccc(C)cc1 | -5
26 | Clc1ccc(C2CC(c3cccnc3)Nc3nnnn32)cc1 (configuration not stated) | -10
27 | O=C1O[C@@H]2CCN(Cc3ccccc3)[C@H]1C2 | -15
28 | CCn1nccc1CNCCc1ccccc1 | 4
29 | O=C1N(c2ccccc2)C(=O)C2(Cc3cc(C(F)(F)F)ccc3N3CCC(c4ccccc4)CC32)C(=O)N1c1ccccc1 (configuration not stated) | 4
30 | O=C1N[C@](c2ccccc2)(C(F)(F)F)c2ccc3ccccc3c2O1 | 5
31 | O=c1c2cc(Cl)ccc2nc(-c2cccnc2)n1-c1ccc(Br)cc1 | 0
32 | CC1CCNC(=O)C1NC(=O)Nc1ccc(C#N)c(C(F)(F)F)c1 (configuration not stated) | 8
33 | O=C1C2CCN(CC2)[C@H]1Cc1ccc(Cl)cc1 | 4
34 | O=C(N1CCN(C(c2ccccc2)c2ccccc2)CC1)C(O)(c1ccccc1)c1ccccc1 | -4
35 | O=C(NCc1cc(F)cc(F)c1)c1cn(Cc2ccc(F)cc2)nn1 | -15
36 | COc1snc(C(Cl)(Cl)Cl)c1Cl | -2
37 | COc1cc(OCC(=O)N2CCN([C@@H](C)Cc3ccccc3)CC2)cc(OC)c1OC | 8
38 | Cn1cc(/C=C2\CC3C4CCC5CCCCC5(C)C4CCC3(C)C2O)cn1 (configuration not stated) | 0
39 | CC(Cc1ccccc1)NC1CN2CCC1CC2 (configuration not stated) | 1
40 | CC(C)c1nc(CC(=O)N2CCN(Cc3nnc4n3CCCCC4)CC2)cs1 | -12
41 | COc1ccc(-c2cc([C@H]3CN4CC[C@H]3C[C@@H]4CNC(=O)C3CCCCC3)n(C)n2)cc1OC | -9
42 | C[N+]12CCC(CC1)[C@@H](C(O)(c1cccc(Cl)c1)c1cccc(Cl)c1)C2 | 24

Row | Structure (SMILES) | % Inhibition [%]
43 | CC1CCCCC1N1CCN(C(=O)COc2ccc(Br)cc2)CC1 (configuration not stated) | 3
44 | Cc1ccc2c(c1)CCCN2C(=O)CN1CC=C(c2cnn(C)c2)CC1 | 43
45 | Cc1ccc(NC(=O)N2CCC(=O)CC2)cc1Br | -4
46 | O=C1CO[C@H]2CCN(Cc3cn4ccc(Br)cc4n3)C[C@@H]2N1 | 1
47 | Cc1ccc(C(O)(c2ccc(C)c(C)c2)[C@H]2C[N@]3CC[C@@H]2CC3)cc1C | 6
48 | CN(C)S(=O)(=O)Nc1cccc(OC(=O)N2CCOCC2)c1 | -10
49 | Nc1ccc(N2CCN3CCC[C@H]3C2)cc1 | 8
50 | CCOc1ccccc1N1C(=O)NC(=O)[C@@]2(Cc3cc(C)ccc3N(C)C2)C1=O | -10
51 | O=C(c1ccccc1)c1cc(Cl)ccc1NC(=O)[C@H]1CC(=O)N(c2ccc(F)cc2)C1 | 85
52 | COc1ccc(-c2ccccc2N2CCNCC2)c2ccc(C)nc12 | -4
53 | CCCC(=O)N(C1=CC2CCC(C1)N2C)c1ccccc1 (configuration not stated) | 1
54 | FC1(F)C[C@@H](COc2cccnc2)N(C2CCCCC2)C1 | 3
55 | CCC(CC)c1cc([C@H]2CN3CC[C@H]2C[C@@H]3CO)nc(-c2ccncc2)n1 | 26
56 | Cc1cc(C(=O)NC2CC(C)n3ccnc32)nn1C(C)C (configuration not stated) | 58
57 | Clc1cccc(CCN[C@H]2CCOC3(CCOCC3)C2)c1 | 7
58 | O=S(=O)(NC12CCCC1CNC2)c1onc(C2CC2)c1Cl (configuration not stated) | 95
59 | COc1cccc(CNC(=O)N2CC[C@@H]3CCN(C)C[C@@H]32)n1 | -2
60 | CN1CCC2CCN(C(=O)c3cc(C4CC4)on3)C2C1 (configuration not stated) | 2
61 | c1cc(N2CC[C@@]3(CCCNC3)C2)c2sccc2n1 | 99
62 | COC(=O)[C@H]1CN(Cc2noc(C)n2)C[C@@H]1c1ccc(F)cc1F | -20
